Data published in article PMC13494018.

B1: design_487_778f5c6d-c470-43b8-8f82-464af6177e08_1892_dldesign_0_cycle1_af2pred (protein)
chain: AAQALLAQANAALGQLLDLAAEASASSPEEAARATAQMRETAAAAQAAAAAAAAQDPAIAPQAQAIAASAAALARNAEELVAAR
B2: design_488_244881a1-ba0c-4c08-ad9c-1f64cf93580a_123_dldesign_0_cycle1_af2pred (protein)
chain: GGEEEGEELLERGREAAEEIARLPLSETERLARLTGEALEYAREAARVAGGEKAREILTAISRAHAASVA
B3: design_487_778f5c6d-c470-43b8-8f82-464af6177e08_1639_dldesign_0_cycle1_af2pred (protein)
chain: GALAVQTARASAAQAVAAVAAAPAEEAPARVAAAEKLLAVLDGIAEAASPEAGAQIRAIVDAARAAIAATAAAKAAA
B4: design_487_778f5c6d-c470-43b8-8f82-464af6177e08_2307_dldesign_0_cycle1_af2pred (protein)
chain: AAEAEEEAKKLAEEAAKLVAAVDPSIAEEVAKALELGNLAQVKTMLVLAQSAYESTDPAARALALANLRTVAAQAIARAA
B5: design_487_778f5c6d-c470-43b8-8f82-464af6177e08_1930_dldesign_0_cycle1_af2pred (protein)
chain: AQAAADAAEALSELAIKFSKLAKKISPEAAAYFARAAGYFLRASGILRAGGDAAAAAAALAKGLALFLLGLAILKKVLS
B6: design_488_244881a1-ba0c-4c08-ad9c-1f64cf93580a_236_dldesign_0_cycle1_af2pred (protein)
chain: PVERAIRLAEGAITFLEGLIVARKDGNAAGAAAYAQAAKTLLEELAKLLPGEIAKEATEAAKLAADPATAEKALALAKKILERIKKE
B7: design_487_778f5c6d-c470-43b8-8f82-464af6177e08_2029_dldesign_0_cycle1_af2pred (protein)
chain: ATAAEIAARMGAAIKRNALANMDEIAAELADDPELAAKRLAAVVENARKMLEAAGLTPEEVAALVAELEARADELVEANRA
B8: design_488_244881a1-ba0c-4c08-ad9c-1f64cf93580a_204_dldesign_0_cycle1_af2pred (protein)
chain: LAATRAAANAVLTRASKLNLQAVADPALAEVAALANQAIALALAGLADPATLAADTAAAAAVLDQAEALAKLVA
B9: design_488_244881a1-ba0c-4c08-ad9c-1f64cf93580a_114_dldesign_0_cycle1_af2pred (protein)
chain: AAAALAGEVSAELVEIVGEAARVLGEAERLGDAEVVALAREARALANKALAALAAGDVEKAVEYAKKAREKLEEARRRLEEVKRR
B10: design_487_778f5c6d-c470-43b8-8f82-464af6177e08_2068_dldesign_0_cycle1_af2pred (protein)
chain: AAAEAAAAAEAQEKAKEAAEKAVENIDDPELAEKYAEEAGKALLAGADLEEVLTYANSLNPEVARLIARAYARLGAAAVRA
B11: design_488_244881a1-ba0c-4c08-ad9c-1f64cf93580a_302_dldesign_0_cycle1_af2pred (protein)
chain: MMAEYEARARELFEKAAASDPETARKIGEEMVKLAKEDVEFGNVAALVAAQVAAESGSPVLRQIQAAIARTVIEQLA
B12: design_487_778f5c6d-c470-43b8-8f82-464af6177e08_1416_dldesign_0_cycle1_af2pred (protein)
chain: DEEERKKKAAEIMKKQAEKLKALAAADPANALTYRAAAALFEAAAIETLKDPEKGLKVGEDAVGLMAQVPAVAPEAKAAYEKAKALL
B13: design_487_778f5c6d-c470-43b8-8f82-464af6177e08_1484_dldesign_0_cycle1_af2pred (protein)
chain: SRLEELRRRRDEYVAQLEVAIAELEELSKRAVTEEARRAAEEARALVEEGDKDPERGANIVGRALVQAQAALARARRLNEAA
B14: design_487_778f5c6d-c470-43b8-8f82-464af6177e08_2394_dldesign_0_cycle1_af2pred (protein)
chain: AAEEAERIIEGNRQLGLAIAEGSASKEEMKAKVDEAVEKARKAVEEDPEKGPEYALELFTKTNKEIMLQALAELT
B15: design_487_778f5c6d-c470-43b8-8f82-464af6177e08_1544_dldesign_0_cycle1_af2pred (protein)
chain: AALQQANAALKAAQSLVDHVKKNPEFSPESIIKVADVAIELAKQAEEEAAKADPEVAKKAKEAKEEAEKIKKEAA
B16: design_487_778f5c6d-c470-43b8-8f82-464af6177e08_1978_dldesign_0_cycle1_af2pred (protein)
chain: AKEKAIEEITALRELAVKAAEEVGKEEEKEKIKELTEKAIEALDNPEESARLITKAAAIAVEVAPEKAAQIRRLASAAIQAALAT
B17: design_487_778f5c6d-c470-43b8-8f82-464af6177e08_1499_dldesign_0_cycle1_af2pred (protein)
chain: DEAELLEAINRAGRETRERLLALGESEAEATRAASAVQVVGYAALTGNAEAEAIGMASLATVGKGRPVAVAAAEEVADRIRAA
B18: design_487_778f5c6d-c470-43b8-8f82-464af6177e08_1924_dldesign_0_cycle1_af2pred (protein)
chain: MEKETEELLKKAKELIEKAKELAKEVLKKDPISGRGIQAAVKSAEELLKRGIEGEDSLRYAKQALELAKVALEMAKATLAA
B19: design_488_244881a1-ba0c-4c08-ad9c-1f64cf93580a_165_dldesign_0_cycle1_af2pred (protein)
chain: MTPADQLIELARAIVEQAKASDPETAAVNAAGAEAAAGALRNYAAANPETGPKAEAAAKEAEAAAKAIKAAVAAAK

target: CD276, Q5ZPR3
Sequence (Q5ZPR3 whole entry): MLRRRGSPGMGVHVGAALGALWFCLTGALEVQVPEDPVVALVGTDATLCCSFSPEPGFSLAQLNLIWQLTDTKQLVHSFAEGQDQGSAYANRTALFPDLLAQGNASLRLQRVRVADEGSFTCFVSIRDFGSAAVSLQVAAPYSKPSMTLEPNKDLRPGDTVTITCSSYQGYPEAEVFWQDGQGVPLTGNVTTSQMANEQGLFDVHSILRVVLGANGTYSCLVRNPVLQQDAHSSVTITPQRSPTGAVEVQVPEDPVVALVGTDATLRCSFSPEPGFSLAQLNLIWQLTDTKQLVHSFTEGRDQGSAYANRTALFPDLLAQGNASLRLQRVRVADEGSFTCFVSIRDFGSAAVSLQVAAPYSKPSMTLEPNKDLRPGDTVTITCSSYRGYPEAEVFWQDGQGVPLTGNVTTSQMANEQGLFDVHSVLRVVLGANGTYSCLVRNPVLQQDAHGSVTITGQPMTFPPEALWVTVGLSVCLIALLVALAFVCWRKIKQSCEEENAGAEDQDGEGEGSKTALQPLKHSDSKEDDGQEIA

Binding in a display sort, inactive:
B1 not found
B2 not found
B3 not found
B4 not found
B5 not found
B6 not found
B7 not found
B8 not found
B9 not found
B10 not found
B11 not found
B12 not found
B13 not found
B14 not found
B15 not found
B16 not found
B17 not found
B18 not found
B19 not found
